# Measured values published in PubChem BioAssay (NCATS).
# Results filed as inconclusive are left out. Entries that show only a call come without a potency. Calls of active or inactive are those of the source. The call rests on the fitted dose curve; in most records, active means well fitted curve in the direction sought with a large enough effect; inconclusive means small, poorly fitted or top-dose-only effect, or another doubt; inactive means no such curve, though single readings can be large; an effect the other way counts as inactive or inconclusive.
# Assays:
# [1] = qHTS of pediatric cancer cell lines to identify multiple opportunities for drug repurposing: Confirmatory screen for U-2 OS cells (AID 1347122); further: nearly all actives have a fitted effect of over 65% in size; further: potency means the concentration at half of the fitted maximal effect
# Procedure, shortened: (§1)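 Cells (500-1,000/well) in growth media were settled 5 h at 37 degrees C, then given compounds for 48 h. Viability was read as CellTiter-Glo luminescence. Primary runs used MIPE at 11 points (0.78 nM-46 µM) and NPC at 8 points (0.59 nM-46 µM); follow-ups used 11 points.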
# [2] = qHTS of pediatric cancer cell lines to identify multiple opportunities for drug repurposing: Confirmatory screen for Rh41 cells (AID 1347123);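 further: 48 h compound exposure; nearly all actives have a fitted effect of over 60% in size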; further: potency means the concentration at half of the fitted maximal effect
# Procedure, shortened: as §1
# [3] = qHTS of pediatric cancer cell lines to identify multiple opportunities for drug repurposing: Confirmatory screen for RD cells (AID 1347124);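 further: cells exposed to compound for 48 h before viability readout; nearly all actives have a fitted effect of over 65% in size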; further: potency means the concentration at half of the fitted maximal effect
# Procedure, shortened: as §1
# [4] = qHTS of pediatric cancer cell lines to identify multiple opportunities for drug repurposing: Confirmatory screen for OHS-50 cells (AID 1347128);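 further: compound exposure lasted 48 h at 37 degrees C; nearly all actives have a fitted effect of over 55% in size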; further: potency means the concentration at half of the fitted maximal effect
# Procedure, shortened: as §1
# [5] = qHTS of pediatric cancer cell lines to identify multiple opportunities for drug repurposing: Confirmatory screen for SK-N-SH cells (AID 1347129);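 further: cells exposed to compound for 48 h before viability read; nearly all actives have a fitted effect of over 60% in size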; further: potency means the concentration at half of the fitted maximal effect
# Procedure, shortened: as §1
# [6] = qHTS of pediatric cancer cell lines to identify multiple opportunities for drug repurposing: Confirmatory screen for control Hh wild type fibroblast cells (AID 1347121); further: nearly all actives have a fitted effect of over 70% in size
# Procedure, shortened: as §1
# [7] = qHTS of pediatric cancer cell lines to identify multiple opportunities for drug repurposing: Confirmatory screen for Rh18 cells (AID 1347125); further: nearly all actives have a fitted effect of over 55% in size; further: potency means the concentration at half of the fitted maximal effect
# Procedure, shortened: as §1
# Furin (Homo sapiens) = Furin (Homo sapiens) (UniProt P09958); experiment: Furin counterscreen qHTS for Zika virus inhibitors (AID 1347149); further: nearly all actives have a fitted effect of over 70% in size; further: potency means the concentration at half of the fitted maximal effect;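 on activity change, negative = inhibition: purified recombinant full-length human furin enzyme at 5 nM; fluorescence gain from furin cutting a BOC-RVRR-AMC peptide substrate over 15 min; top concentration of the series differs between compounds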
# Sequence of Furin (Homo sapiens) (P09958 whole entry, looked up): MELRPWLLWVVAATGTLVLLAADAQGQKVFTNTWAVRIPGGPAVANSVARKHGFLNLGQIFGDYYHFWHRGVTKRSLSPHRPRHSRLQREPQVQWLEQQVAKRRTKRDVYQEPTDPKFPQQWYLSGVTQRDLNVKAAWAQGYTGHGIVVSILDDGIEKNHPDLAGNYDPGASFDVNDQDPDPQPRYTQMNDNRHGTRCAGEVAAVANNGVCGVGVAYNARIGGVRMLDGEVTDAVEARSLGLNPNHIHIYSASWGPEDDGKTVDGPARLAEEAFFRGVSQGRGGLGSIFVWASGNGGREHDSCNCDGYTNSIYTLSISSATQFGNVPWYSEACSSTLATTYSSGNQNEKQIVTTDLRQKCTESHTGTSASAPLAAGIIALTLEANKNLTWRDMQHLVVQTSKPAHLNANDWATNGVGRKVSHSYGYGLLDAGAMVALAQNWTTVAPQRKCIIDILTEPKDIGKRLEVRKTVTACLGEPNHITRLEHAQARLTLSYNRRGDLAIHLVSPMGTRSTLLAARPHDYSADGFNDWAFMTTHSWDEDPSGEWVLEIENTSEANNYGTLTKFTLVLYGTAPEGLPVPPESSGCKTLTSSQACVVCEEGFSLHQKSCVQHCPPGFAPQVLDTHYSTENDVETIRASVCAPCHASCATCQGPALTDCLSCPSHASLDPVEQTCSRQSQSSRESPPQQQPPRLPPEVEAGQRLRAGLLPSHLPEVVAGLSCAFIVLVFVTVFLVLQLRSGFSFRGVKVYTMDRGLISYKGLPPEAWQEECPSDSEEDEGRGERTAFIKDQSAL
# Procedure, shortened: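 Fluorogenic cleavage of BOC-RVRR-AMC (2 microM final, Km ~15 µM) was monitored (ex 340, em 450 nm) at 37C after 15 min RT preincubation of 5 nM furin with compounds in HEPES pH 7.0 buffer with CaCl2 and Triton X-100. Percent inhibition was fitted to a 4-parameter Hill curve.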
# [8] = target: N-terminal Xaa-Pro-Lys N-methyltransferase 1 (Homo sapiens) (UniProt Q9BV86); experiment: qHTS Assay for Inhibitors of N-terminal methyltransferase 1 (NTMT1): LOPAC validation of the NTMT1 SAHH-coupled ThioGlo3 Assay (AID 1347143); further: nearly all actives have a fitted effect of over 70% in size; further: potency means the concentration at half of the fitted maximal effect
# Sequence of N-terminal Xaa-Pro-Lys N-methyltransferase 1 (Homo sapiens) (Q9BV86 whole entry, looked up): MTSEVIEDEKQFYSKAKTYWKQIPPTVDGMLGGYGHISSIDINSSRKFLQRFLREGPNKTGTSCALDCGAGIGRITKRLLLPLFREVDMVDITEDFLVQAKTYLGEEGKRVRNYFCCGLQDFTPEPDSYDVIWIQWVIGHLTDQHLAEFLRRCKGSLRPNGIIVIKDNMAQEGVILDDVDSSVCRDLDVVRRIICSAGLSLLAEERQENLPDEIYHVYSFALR
# Procedure, shortened: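 Fluorescence read-out (excitation 340nm, emission 450nm) of SAH-derived thiol, measured via SAHH coupling and ThioGlo3, taken immediately and after a 30 min room-temperature reaction, then normalized to the background read. Enzyme: NTMT1 at 125nM; cofactor SAM 100uM in the added reagent.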
# [9] = system: Zika virus NS2B-NS3 protease (unlinked); experiment: Optimization of GU AMC qHTS for Zika virus inhibitors: Unlinked NS2B-NS3 protease assay (AID 1347151); further: nearly all actives have a fitted effect of over 80% in size; further: potency means the concentration at half of the fitted maximal effect; on activity change, negative = inhibition: series mostly up to about 52 µM
# Procedure, shortened: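 Fluorescence read-out (340 nm ex / 450 nm em) of AMC peptide cleavage, taken immediately and after 15 min at room temperature (~20% conversion). Enzyme was the unlinked NS2B–NS3 complex at 25 nM in Tris pH 8.0 buffer.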
smiles,measurement,setting,value
Nc1ccc2cc3ccc(N)cc3nc2c1,Potency,[1],9.27 µM (active)
same,Potency,[2],5.85 µM (active)
same,Potency,[3],5.22 µM (active)
same,Potency,[4],20.8 µM (active)
same,Potency,[5],5.26 µM (active)
CC(=O)[C@@]1(O)CC[C@H]2[C@@H]3C[C@H](C)C4=CC(=O)CC[C@]4(C)[C@H]3CC[C@@]21C,Potency,[6],inactive
same,Potency,[1],inactive
same,Potency,[3],0.827 µM (active)
same,Potency,[7],inactive
same,Potency,[4],inactive
same,Potency,[5],inactive
Nc1c2ccccc2nc2ccccc12,Potency,[1],14.7 µM (active)
same,Potency,[2],16.5 µM (active)
same,Potency,[3],3.29 µM (active)
same,Potency,[7],4.65 µM (active)
same,Potency,[4],3.69 µM (active)
same,Potency,[5],8.33 µM (active)
CCN(CC)CC(=O)OCC(=O)[C@@]1(O)CC[C@H]2[C@@H]3CCC4=CC(=O)CC[C@]4(C)[C@H]3[C@@H](O)C[C@@]21C,Potency,[6],inactive
same,Potency,[1],inactive
same,Potency,[2],inactive
same,Potency,[7],inactive
same,Potency,[4],inactive
same,Potency,[5],inactive
CCC1(c2cnc[nH]2)Cc2ccccc2C1,Potency,[6],inactive
same,Potency,[2],16.5 µM (active)
same,Potency,[7],16.5 µM (active)
same,Potency,[4],inactive
same,Potency,[5],inactive
CC(=O)O[C@@H]1C(=O)O[C@@H]2[C@H]1OC(=O)[C@@H]2OC(C)=O,Potency,[6],inactive
same,Potency,[3],1.17 µM (active)
same,Potency,[7],inactive
same,Potency,[4],inactive
same,Potency,[5],inactive
CC(C)(C)CC(=O)OCC(=O)[C@@]1(O)CC[C@H]2[C@@H]3CCC4=CC(=O)C=C[C@]4(C)[C@H]3[C@@H](O)C[C@@]21C,Potency,[6],inactive
same,Potency,[1],inactive
same,Potency,[3],inactive
same,Potency,[7],inactive
same,Potency,[4],inactive
same,Potency,[5],inactive
C[C@]12CCC(=O)C=C1CC[C@@H]1[C@@H]2[C@@H](O)C[C@@]2(C)[C@H]1CC[C@]2(O)C(=O)COC(=O)CCC(=O)O,Potency,[6],inactive
same,Potency,[1],inactive
same,Potency,[2],inactive
same,Potency,[3],inactive
same,Potency,[7],inactive
same,Potency,[4],inactive
same,Potency,[5],inactive
O=C(COCCOCCOCC(=O)Nc1c(I)cc(I)c(C(=O)O)c1I)Nc1c(I)cc(I)c(C(=O)O)c1I,Potency,Furin (Homo sapiens),inactive
Cc1nn(-c2ccccc2)c(C)c1/C=N/N1CCN(Cc2ccccc2)CC1,Potency,[8],15.8 µM (active)
same,Potency,[9],inactive
O=C(CCCCC(=O)Nc1c(I)cc(I)c(C(=O)O)c1I)Nc1c(I)cc(I)c(C(=O)O)c1I,"activity change, negative = inhibition",Furin (Homo sapiens),9.18% [at 18.8 µM] (inactive)
N[C@@H](Cn1ccc(=O)c(O)c1)C(=O)O,Potency,[8],inactive
same,Potency,[9],inactive
N[C@@H](Cc1cc(I)c(O)c(I)c1)C(=O)O,Potency,Furin (Homo sapiens),inactive
CCCC(=O)O[C@]1(C(=O)CCl)[C@@H](C)C[C@H]2[C@@H]3CCC4=CC(=O)C=C[C@]4(C)[C@@]3(F)C(=O)C[C@@]21C,Potency,[3],inactive
same,Potency,[7],inactive
same,Potency,[4],inactive
same,Potency,[5],inactive
CCC(=O)O[C@H]1[C@H](O[C@@H]2[C@@H](C)[C@H](O[C@H]3C[C@@](C)(OC)[C@@H](O)[C@H](C)O3)[C@@H](C)C(=O)O[C@H](CC)[C@@](C)(O)[C@H](O)[C@@H](C)C(=O)[C@H](C)C[C@@]2(C)O)O[C@H](C)C[C@@H]1N(C)C,Potency,Furin (Homo sapiens),34.1 µM (active)
COC(=O)C1=CO[C@@H](O)[C@@H]2C(CO)=CC[C@H]12,Potency,[8],inactive
same,Potency,[9],inactive
Clc1ccc2c(c1)N=C(N1CCNCC1)c1ccccc1N2,Potency,[8],inactive
same,Potency,[9],inactive
O=[N+]([O-])c1ccc(O)c2ncccc12,Potency,[1],inactive
same,Potency,[7],10.4 µM (active)
same,Potency,[5],9.35 µM (active)
CCN(CC)CCNC(=O)c1ccc(NS(C)(=O)=O)cc1,Potency,[8],inactive
same,Potency,[9],inactive
Cn1cnc2c(NCc3ccccc3)nc(NCCO)nc21,Potency,[8],inactive
same,Potency,[9],inactive
O=C(Nc1ccc(S(=O)(=O)N2CCOCC2)cc1)c1cc(Cl)ccc1NS(=O)(=O)c1ccc(Cl)s1,Potency,Furin (Homo sapiens),21.5 µM (active)
COc1ccccc1N1CCN(CCN2C(=O)CC3(CCCC3)CC2=O)CC1,Potency,[8],56.2 µM (active)
same,Potency,[9],inactive
O=[N+]([O-])c1ccc(-c2nc(-c3ccc(F)cc3)c(-c3ccncc3)[nH]2)cc1,Potency,[9],inactive
NC(N)=NCCCCN=C(N)N,Potency,[8],inactive
same,Potency,[9],inactive
C[N+](C)(C)CCO,Potency,[8],inactive
same,Potency,[9],inactive
Cc1nc(C2CCCCC2)c(-c2ccc(S(N)(=O)=O)c(F)c2)o1,Potency,Furin (Homo sapiens),24.1 µM (active)
Nc1ncnc2n[nH]c(Nc3ccc(F)cc3)c12,Potency,[8],inactive
same,Potency,[9],inactive
CC[C@@]1(O)C(=O)OCc2c1cc1n(c2=O)Cc2c-1nc1ccccc1c2/C=N/OC(C)(C)C,Potency,[2],0.522 µM (active)
same,Potency,[7],0.465 µM (active)
same,Potency,[4],0.0369 µM (active)
same,Potency,[5],1.87 µM (active)
O=C1NC(c2cccc([N+](=O)[O-])c2)=CCN1c1ccccc1O,Potency,[8],50.1 µM (active)
same,Potency,[9],inactive
CCCCC(=O)OCC(=O)[C@H]1[C@H](C)C[C@H]2[C@@H]3C[C@H](F)C4=CC(=O)C=C[C@]4(C)[C@@]3(F)[C@@H](O)C[C@@]21C,Potency,[2],29.3 µM (active)
same,Potency,[7],20.8 µM (active)
same,Potency,[4],20.8 µM (active)
same,Potency,[5],inactive
O=C1NC(=O)/C(=C/c2ccc3c(c2)OC(F)(F)O3)S1,Potency,[8],inactive
same,Potency,Furin (Homo sapiens),inactive
CC(C)N(CCC(=O)c1ccc2ccccc2c1)Cc1ccccc1,Potency,[8],inactive
same,Potency,[9],26.7 µM (active)
Brc1ccc([C@H]2CN3CCSC3=N2)cc1,Potency,[8],79.4 µM (active)
COc1cccc2c1[C@@H]1CN(CCCCn3c(=O)[nH]c4c(sc5ncc(-c6ccccc6)nc54)c3=O)C[C@@H]1CO2,Potency,[9],inactive
C[C@H]1C[C@H]2[C@@H]3CCC4=CC(=O)C=C[C@]4(C)[C@H]3C(=O)C[C@]2(C)[C@@]1(O)C(=O)CO,Potency,[3],2.93 µM (active)
same,Potency,[7],3.29 µM (active)
same,Potency,[5],inactive
